High-throughput results from PubChem BioAssay.
RGS16-Gao HTS = modulates binding between human RGS16 and Galphao | bead-based flow cytometry RGS16-Galphao binding, fluorescence; actives lie on both sides | O15492+P09471 | binding response (% of control), % at 10 µM | AID 1441 | hit rate 0.38% among 220,000; call rule not given here;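 also: Galphao activated by GDP with aluminum fluoride before binding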
Target sequence (O15492 whole entry, looked up): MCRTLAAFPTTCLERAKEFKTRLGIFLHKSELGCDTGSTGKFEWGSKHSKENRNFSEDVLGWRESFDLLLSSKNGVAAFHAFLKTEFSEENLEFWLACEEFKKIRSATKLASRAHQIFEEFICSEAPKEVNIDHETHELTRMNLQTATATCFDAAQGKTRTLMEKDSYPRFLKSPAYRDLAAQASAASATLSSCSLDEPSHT
Target sequence (P09471 whole entry, looked up): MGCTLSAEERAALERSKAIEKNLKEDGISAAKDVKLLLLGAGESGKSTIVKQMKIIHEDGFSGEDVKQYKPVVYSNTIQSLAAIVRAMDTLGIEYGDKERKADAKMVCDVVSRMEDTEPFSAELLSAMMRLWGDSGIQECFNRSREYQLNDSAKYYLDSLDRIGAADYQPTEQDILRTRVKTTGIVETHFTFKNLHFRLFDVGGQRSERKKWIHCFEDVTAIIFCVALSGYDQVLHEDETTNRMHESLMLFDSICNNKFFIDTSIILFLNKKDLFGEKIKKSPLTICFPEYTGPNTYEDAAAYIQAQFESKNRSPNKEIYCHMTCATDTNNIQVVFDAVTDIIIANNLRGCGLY
GSH bead fluor = GSH bead compound fluorescence profile. hit rate 0.25% among 190,000. GSH beads flow cytometry, compound fluorescence 488/530 nm; hits give high values. fluorescence (KMESF) at 10 µM; in the data active = fluorescence above about 89;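 also: glutathione beads carrying GST-tagged Bcl family fusion proteins plus one bare bead set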
RGS8-Gao reg = regulators of human RGS8-Galphao interaction; response (percent of control binding), % at 10 µM; P09471; hit rate 0.34% among 220,000; AID 1423; multiplexed bead flow cytometry, RGS8-Galphao binding; actives lie on both sides; in the data active = response below about 60% or above about 140%; inactive = in between;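 also: Galphao activated as the GDP aluminium fluoride complex binding bead-coupled RGS8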
Target sequence (P09471 whole entry, looked up): as above
Avidin bead fluor = avidin bead compound fluorescence profile; hit rate 0.38% among 220,000; AID 1775; fluorescence (KMESF) at 10 µM; Avidin beads, compound fluorescence 488/530 nm, flow cytometry; hits give high values; in the data active = fluorescence above about 47
RGS4-Gao reg = modulates binding of RGS4 to human Galphao. P09471. Multiplexed bead flow cytometry; actives lie on both sides. binding response (% of control), % at 10 µM. hit rate 0.33% among 220,000. AID 1415; in the data active = binding response below about 49% or above about 150%; inactive = in between;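 also: fluorescent Galphao activated with aluminum fluoride binding bead-coupled RGS4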
RGS7-Gao reg = regulators of human RGS7-Galphao interaction. P09471. binding response (% of control), % at 10 µM. hit rate 0.35% among 220,000. Multiplexed bead flow cytometry, RGS7-Galphao binding; actives lie on both sides. AID 1439; in the data active = binding response below about 49% or above about 150%; inconclusive = no clear call, values can overlap the other calls; inactive = in between;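 also: fluorescent Galphao held in activated GDP-AlF4 state binding bead-coupled RGS7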
Large screens that a line does not name were inactive. The list is not random: actives were taken first. Their share in the collection is about 1.2%.

COc1ccc(-c2cc(C#N)nc(N3CCNCC3)n2)cc1	Avidin bead fluor 49
COc1ccc(S(=O)(=O)NCc2ccc(C)cc2)cc1	GSH bead fluor 263
COc1cccc(-c2noc(CCCC(=O)N3CCOCC3)n2)c1	none
CCc1nnc(SCc2ccc(C(=O)OC)o2)n1N	GSH bead fluor 258
O=C(CN1CCN(CC(=O)Nc2ccccc2F)CC1)Nc1ccc2c(c1)OCCO2	none
Cc1ccc(C(C(=O)NC2CCCC2)N(Cc2cccnc2)C(=O)c2snc(C(N)=O)c2N)o1 (stereo unspecified)	none
COc1ccc(Cl)cc1S(=O)(=O)n1cnc2ccccc21	Avidin bead fluor 62
Cc1ccc(-c2csc(NC(=O)C3=NN(C4CCS(=O)(=O)C4)C(=O)CC3)n2)cc1 (stereo unspecified)	RGS7-Gao reg inconclusive (no result: GSH bead fluor)
CCCCOc1ccc(N=Cc2cccs2)cc1	none
Cc1cccc(C)c1NC(=O)CSc1nc(-c2ccco2)cc(C(F)(F)F)n1	Avidin bead fluor 67
O=C(Nc1cccc2ncccc12)c1cccc(F)c1	none
O=C1CSc2ccc(C(=O)NCC(c3ccco3)N3CCCCC3)cc2N1 (stereo unspecified)	Avidin bead fluor 50
O=C(O)C1CC=CCC1C(=O)Nc1cccc(Cl)c1 (stereo unspecified)	GSH bead fluor 277
CC(C)NC(=O)CCCc1c[nH]c2ccccc12	Avidin bead fluor 58
O=C(O)c1ccc2c(c1)C(=O)N(N1C(=O)c3ccccc3C1=O)C2=O	GSH bead fluor 111
CSc1ccc(Cl)c(C(=O)NCc2ccco2)c1	GSH bead fluor 250
Cc1ccc(CNC(=O)CSc2nc3ccsc3c(=O)n2NC(=O)c2ccccc2)cc1	none
COc1ccc(-c2nc(-c3ccccc3)nc(N3CCN(C)CC3)c2C#N)cc1	Avidin bead fluor 51
CN(Cc1cc(=O)[nH]c2ccccc12)C(=O)c1ccccc1	GSH bead fluor 271
CC(=O)Nc1ccc(NC(=O)COc2cccc3c2OC(C)(C)C3)cc1	Avidin bead fluor 58
c1ccc2[nH]c(CSc3ncnc4c3oc3ccccc34)nc2c1	none
Cc1ccc(S(=O)(=O)N2CCOCC2)cc1NC(=O)CNC1CCCC1	RGS7-Gao reg inconclusive (no result: GSH bead fluor)
O=C(NN1C(=O)c2ccccc2C1=O)c1ccc2c(c1)C(=O)N(CC1CCCO1)C2=O (stereo unspecified)	Avidin bead fluor 52, RGS7-Gao reg inconclusive (no result: GSH bead fluor)
COc1ccccc1-c1nn2c(=O)cc(C)nc2s1	GSH bead fluor 254
CC(=O)Oc1ccccc1N1C(=O)c2ccc(C(=O)O)cc2C1=O	none
CCCNC(=O)c1nnsc1Sc1ccc(Cl)cc1	none
O=C1C2C3C=CC(C3)C2C(=O)N1c1cccnc1 (stereo unspecified)	none
Cn1cccc1/C=N/NC(=O)C12CC3CC(CC(C3)C1)C2	none
CC(=O)c1cc(CN2CCN(C3CCN(C(C)C)CC3)C(CCO)C2)cs1 (stereo unspecified)	none
CC(Oc1ccc(Cl)cc1Cl)c1nc(-c2ccc(NC(=O)c3ccccn3)cc2)no1 (stereo unspecified)	GSH bead fluor 108
O=C(O/N=C1\CCS(=O)(=O)c2sccc21)c1ccccc1	Avidin bead fluor 51
CCOc1ccc(C(=O)Nc2cc(-c3nc4ccccc4[nH]3)ccc2C)cc1[N+](=O)[O-]	Avidin bead fluor 65
CCCSc1nc2c(cnn2-c2ccccc2)c(=O)n1N	RGS7-Gao reg inconclusive (no result: GSH bead fluor)
CCCCS(=O)(=O)C1CCS(=O)(=O)C1 (stereo unspecified)	none
O=C(O)c1cc(NCc2ccc(F)cc2)ccc1N1CCOCC1	none
CC1CCN(S(=O)(=O)c2cccc(C(=O)NCc3ccco3)c2)CC1	GSH bead fluor 159
Cc1cc(C)n(-c2nc(NCC(C)O)c3c4c(sc3n2)CCCC4)n1 (stereo unspecified)	Avidin bead fluor 47
C=CCN1C(=O)C2(NNc3ccccc3O2)c2ccccc21 (stereo unspecified)	none
C=CCn1c(=O)c(C#N)cc2c(=O)n3ccccc3nc21	none
Cc1cc(=O)oc2cc(OCc3nnc(-c4ccccc4Br)o3)ccc12	Avidin bead fluor 49
COc1cc(NC(=S)NC(=O)c2ccc(C(C)(C)C)cc2)ccc1NC(=O)c1cccs1	none
Nc1nc(-c2ccc3c(c2)CCCC3)cs1	GSH bead fluor 263
Cn1nnc(NC(=O)CSc2ccc(Cl)cc2)n1	Avidin bead fluor 48
CCCOc1ccc(C(CC(=O)O)NC(=O)c2cccs2)cc1 (stereo unspecified)	none
COc1ccc(OCCSc2nnc(-c3ccccc3)n2N)cc1	Avidin bead fluor 63
CCCc1nnc(SCc2ccc(C(=O)OC)o2)n1N	none
O=C(Nc1cccc2ccccc12)N1CCN(c2ncccn2)CC1	none
O=C(NCCN1CCN(Cc2ccccc2)CC1)C1c2ccccc2C(=O)N2CCc3ccccc3C12 (stereo unspecified)	Avidin bead fluor 112
CCOc1ccc(C(=O)/C=C/c2ccc(SC)cc2)cc1	none
O=C(CCCn1nnc2ccccc2c1=O)N[C@H](C(=O)O)c1ccccc1	Avidin bead fluor 49, RGS7-Gao reg inconclusive (no result: GSH bead fluor)
Cc1cccc(C)c1NC(=O)COc1cccc(/C=N/NC(=O)C(=O)NCc2ccccc2)c1	Avidin bead fluor 57
O=C(NCCSc1ccccc1)c1cncc(Br)c1	Avidin bead fluor 91
O=c1oc2ccccc2c(O)c1/C=N/c1ccccn1	GSH bead fluor 263
CCOC(=O)C1CCCN(C(=O)c2ccccc2SCCOC)C1 (stereo unspecified)	Avidin bead fluor 102
COc1ccc(CNCCSc2nnnn2C)c(OC)c1OC	none
CCN(C(=O)CSc1ccc2ccccc2n1)C1CCS(=O)(=O)C1 (stereo unspecified)	none
O=C1c2cc(S(=O)(=O)NCCCO)ccc2-c2ccc(S(=O)(=O)NCCCO)cc21	GSH bead fluor 251
Clc1cccc(-c2cc3nc4c(c(N5CCN(c6cnccn6)CC5)n3n2)CCCC4)c1	GSH bead fluor 104
O=c1oc2ccccc2c(O)c1C=Nc1cccnc1	none
CC(C)OP(=O)(c1ccc(N(C)C)cc1)C(O)c1ccccc1F (stereo unspecified)	GSH bead fluor 103
O=C(CN1C(=O)NC2(CCCC2)C1=O)Nc1nc(-c2ccc(F)cc2)cs1	none
Cc1cc(=O)oc2cc(Oc3ncccc3[N+](=O)[O-])ccc12	none
COCCOC(=O)c1c(C)oc2ccc(OCC=C(C)C)cc12	Avidin bead fluor 48
Cc1cccc(C(=O)N/N=C/c2cc(Br)c(Br)o2)c1	none
COC(=O)c1cnn2c1C(=O)N(Cc1cccs1)CC2	RGS7-Gao reg inconclusive
